These results are taken from PubChem BioAssay (NCATS).

Results filed as inconclusive are left out. Active and inactive are the calls of the source. Calls come from the whole dose curve; as a rule, active = well fitted cell-killing curve with a large enough effect; inconclusive = small, poorly fitted or top-dose-only effect; inactive = flat fitted curve, though single readings scatter.
Potency is the fitted concentration of half-maximal effect.

The experiment can be described thus: Cell Viability - LYMP2-020 (AID 986).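 For activity change, negative = viability loss: plate controls were DMSO only for no effect and tetraoctylammonium bromide at 92 µM for full effect.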 Note: nearly all actives have a fitted effect of over 55% in size. Conditions: series mostly up to 92.2 µM; activity change, negative = viability loss: at the top concentration. The source says: NIH Chemical Genomics Center [NCGC]
NIH Molecular Libraries Screening Centers Network [MLSCN]
National Institutes of Environmental Health Sciences [NIEHS]
National Toxicology Program [NTP]
We have developed a 1536-well cell-based assay for quantitative high throughput screening (qHTS) against a number of cell lines to determine in vitro cytotoxicity of small molecules. This particular assay uses a human lymphoblastoid cell line (LYMP2-020) purchased from Coriell Institute for Medical Research.
NCGC Assay Protocol Summary:
The CellTiter-Glo luminescent cell viability assay (Promega) is a homogeneous method to measure the number of viable cells in culture. The end point readout of this assay is based on quantitation of intracellular ATP, an indicator of metabolic activity, using the luciferase reaction. Luciferase catalyzes the oxidation of beetle Luciferin to oxyluciferin and light in the presence of ATP. The luminescent signal is proportional to amount of ATP present.
Using the CellTiter-Glo luminescent cell viability assay, the amount of cellular ATP was measured in the lymphoblastoid cell line with complete culture medium following compound treatment for 24 hours. The assay was performed in opaque white Kalypsys 1536-well plates. In the screen, tetraoctylammonium bromide was used as positive control. Library compounds were measured for their ability to cause acute toxicity in the cell line, as reflected by a decrease in intracellular ATP levels, in a concentration-dependent manner. […] AC50 values were determined from concentration-response data modeled with the standard Hill equation.
qHTS protocol for CellTiter Glo lymphoblastoid cellular assay
[Step] [Parameter] [Value] [Description]
1. Reagent; 5 uL; 2500 lymphoblastoid cells/well
2. Time; 5 hr; 37 C incubation
4. Controls; 23 nL; Tetraoctylammonium bromide 6.4pM to 92 uM
5. Time; 24 hr; 37 C incubation
6. Reagent; 5 uL; CellTiter Glo reagent
7. Time; 30 min; Room Temperature
8. Detection; Luminescence; Viewlux plate reader
Keywords: cell viability, cytotoxicity, lymphoblastoid cell line, luminescence, NTPHTS, NTPHTS_NCGC, NIEHS, DSSTox, MLSMR, MLSCN, NIH Roadmap, qHTS, NCGC
Regarding `CCCCCCCCCCCC[N+](C)(C)CCOc1ccccc1`, the Potency was 39.8 µM (active).

Consider `CN(C)C(=S)SSC(=S)N(C)C`, for which the Potency was 0.398 µM (active).

As for `COP(=O)(OC)OC=C(Cl)Cl`, the “activity change, negative = viability loss” value was -7.2% (inactive).

Regarding `Oc1c(Br)cc(Br)cc1Br`, the “activity change, negative = viability loss” value is -5.39% (inactive).

As for `C[C@@H]1C[C@@H]([C@H](O)CC2CC(=O)NC(=O)C2)C(=O)[C@@H](C)C1`, the Potency was 0.794 µM (active).

As for `CNC(=O)Oc1cccc2ccccc12`, the “activity change, negative = viability loss” value is -6.99% (inactive).

On to `O=C(CCl)c1ccc(Cl)cc1Cl`, for which the Potency is 5.01 µM (active).

Consider `Oc1ccc(Cl)cc1Sc1cc(Cl)ccc1O`, for which the Potency is 39.8 µM (active).

For `Oc1ccc(Cl)cc1Cc1cc(Cl)ccc1O`, the Potency was 39.8 µM (active).

Regarding `CC[n+]1c(-c2ccccc2)c2cc(N)ccc2c2ccc(N)cc21`, the Potency is 15.8 µM (active).
